# Data: PMC7862700, “An all-to-all approach to the identification of sequence-specific readers for epigenetic DNA modifications on cytosine”
# Legend:
# Assay in all cases: DAPPL (digital affinity profiling via proximity ligation, sequencing); 10 mM Tris-HCl pH 7.5, 50 mM NaCl, 1 mM DTT, 4% glycerol, room temperature, 30 min; GST-TFs on glutathione beads, 16-mer random dsDNA library, 0.1% formaldehyde crosslink after washing; high values mean tight binding
# [1] = target: T1, FEV (Homo sapiens, UniProt Q99581 1-238); details: protein: recombinant; tags: N-terminal GST; dsDNA, one strand shown
# T1 sequence: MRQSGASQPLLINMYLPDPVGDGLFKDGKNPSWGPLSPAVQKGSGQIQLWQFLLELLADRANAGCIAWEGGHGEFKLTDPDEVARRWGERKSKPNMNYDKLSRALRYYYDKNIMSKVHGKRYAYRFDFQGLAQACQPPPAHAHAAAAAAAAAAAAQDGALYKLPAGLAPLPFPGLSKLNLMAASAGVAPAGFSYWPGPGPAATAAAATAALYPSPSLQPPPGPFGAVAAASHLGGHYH
# How it was run: (§1)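 Yeast served to express human transcription factors as GST fusions, which were then captured on glutathione beads and labelled with DNA barcodes. Pooled with a tag-only sample, they were incubated with 200 nmole of a 16-mer random double-stranded DNA library for 30 min at room temperature in Tris/NaCl/DTT/glycerol buffer, washed, crosslinked with 0.1% formaldehyde, ligated by proximity, amplified by PCR and sequenced. Dividing each hexamer's read frequency for a factor by its frequency for the tag-only sample gives the binding signal.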
# [2] = target: ETV5 (Homo sapiens, UniProt P41161 1-510); details: protein: recombinant; tags: N-terminal GST; dsDNA, one strand shown
# Chain of ETV5 (P41161 whole entry): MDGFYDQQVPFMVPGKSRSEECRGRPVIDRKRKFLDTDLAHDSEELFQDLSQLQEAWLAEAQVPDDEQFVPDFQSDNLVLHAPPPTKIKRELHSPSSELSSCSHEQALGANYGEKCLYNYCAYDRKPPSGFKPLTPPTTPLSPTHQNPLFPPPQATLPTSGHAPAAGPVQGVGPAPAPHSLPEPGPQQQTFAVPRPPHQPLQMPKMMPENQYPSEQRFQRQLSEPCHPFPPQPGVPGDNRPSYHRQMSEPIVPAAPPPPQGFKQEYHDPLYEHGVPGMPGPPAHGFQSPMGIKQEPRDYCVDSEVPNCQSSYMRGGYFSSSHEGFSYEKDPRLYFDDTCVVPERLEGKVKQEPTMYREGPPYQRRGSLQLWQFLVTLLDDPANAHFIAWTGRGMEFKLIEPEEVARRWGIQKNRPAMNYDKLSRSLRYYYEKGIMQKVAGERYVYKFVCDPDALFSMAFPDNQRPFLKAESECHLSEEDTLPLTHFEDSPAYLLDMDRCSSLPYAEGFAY
# How it was run: as §1
# [3] = target: HSF1 (Homo sapiens, UniProt Q00613 1-529); details: protein: recombinant; tags: N-terminal GST; chain copies: 3; dsDNA, one strand shown
# Chain of HSF1 (Q00613 whole entry): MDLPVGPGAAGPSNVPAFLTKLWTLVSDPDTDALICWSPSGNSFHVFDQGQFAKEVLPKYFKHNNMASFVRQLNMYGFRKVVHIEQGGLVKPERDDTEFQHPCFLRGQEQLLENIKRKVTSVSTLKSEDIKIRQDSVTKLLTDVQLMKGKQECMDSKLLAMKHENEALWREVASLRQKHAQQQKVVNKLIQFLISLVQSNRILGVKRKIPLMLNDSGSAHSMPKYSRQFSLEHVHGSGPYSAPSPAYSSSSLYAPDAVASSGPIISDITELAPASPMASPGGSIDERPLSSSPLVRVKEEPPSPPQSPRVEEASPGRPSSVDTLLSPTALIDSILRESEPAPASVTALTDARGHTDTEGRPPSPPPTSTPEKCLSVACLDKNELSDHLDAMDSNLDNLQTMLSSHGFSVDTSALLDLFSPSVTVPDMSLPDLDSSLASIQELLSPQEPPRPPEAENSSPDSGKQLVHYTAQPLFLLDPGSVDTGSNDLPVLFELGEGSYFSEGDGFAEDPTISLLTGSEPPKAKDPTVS
# How it was run: as §1
# [4] = target: T2, SPIC (Homo sapiens, UniProt Q8N5J4 1-248); details: protein: recombinant; tags: N-terminal GST; dsDNA, one strand shown
# T2 sequence: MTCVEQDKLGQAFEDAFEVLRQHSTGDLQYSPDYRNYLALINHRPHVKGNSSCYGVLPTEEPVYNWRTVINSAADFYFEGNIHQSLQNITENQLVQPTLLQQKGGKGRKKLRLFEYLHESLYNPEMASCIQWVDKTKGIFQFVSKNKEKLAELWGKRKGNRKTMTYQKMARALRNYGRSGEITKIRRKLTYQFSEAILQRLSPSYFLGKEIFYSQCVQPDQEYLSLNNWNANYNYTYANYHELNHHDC
# How it was run: as §1
# [5] = target: ELF4 (Homo sapiens, UniProt Q99607 1-663); details: protein: recombinant; tags: N-terminal GST; dsDNA, one strand shown
# Chain of ELF4 (Q99607 whole entry): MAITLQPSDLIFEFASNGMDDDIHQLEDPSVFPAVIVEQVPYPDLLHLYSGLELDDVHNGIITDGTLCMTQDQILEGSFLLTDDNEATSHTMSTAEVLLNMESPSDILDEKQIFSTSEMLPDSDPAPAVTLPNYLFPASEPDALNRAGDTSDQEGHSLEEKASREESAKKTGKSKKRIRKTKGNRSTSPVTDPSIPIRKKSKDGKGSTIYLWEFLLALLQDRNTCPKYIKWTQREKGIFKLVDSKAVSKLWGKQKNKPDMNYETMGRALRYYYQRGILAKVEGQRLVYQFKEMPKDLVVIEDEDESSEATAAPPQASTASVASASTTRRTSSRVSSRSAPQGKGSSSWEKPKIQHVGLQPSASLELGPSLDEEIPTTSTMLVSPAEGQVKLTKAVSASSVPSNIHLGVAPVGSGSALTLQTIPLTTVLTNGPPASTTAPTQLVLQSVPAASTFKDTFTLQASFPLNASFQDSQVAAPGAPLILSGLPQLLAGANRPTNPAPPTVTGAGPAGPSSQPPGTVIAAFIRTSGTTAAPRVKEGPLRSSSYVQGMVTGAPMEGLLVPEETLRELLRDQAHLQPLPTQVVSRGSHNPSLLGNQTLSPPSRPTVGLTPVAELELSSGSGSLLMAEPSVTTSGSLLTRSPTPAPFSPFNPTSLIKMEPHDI
# How it was run: as §1
# [6] = target: T3, ELK4 (Homo sapiens, UniProt P28324-2 1-405); details: protein: recombinant; tags: N-terminal GST; dsDNA, one strand shown
# T3 sequence: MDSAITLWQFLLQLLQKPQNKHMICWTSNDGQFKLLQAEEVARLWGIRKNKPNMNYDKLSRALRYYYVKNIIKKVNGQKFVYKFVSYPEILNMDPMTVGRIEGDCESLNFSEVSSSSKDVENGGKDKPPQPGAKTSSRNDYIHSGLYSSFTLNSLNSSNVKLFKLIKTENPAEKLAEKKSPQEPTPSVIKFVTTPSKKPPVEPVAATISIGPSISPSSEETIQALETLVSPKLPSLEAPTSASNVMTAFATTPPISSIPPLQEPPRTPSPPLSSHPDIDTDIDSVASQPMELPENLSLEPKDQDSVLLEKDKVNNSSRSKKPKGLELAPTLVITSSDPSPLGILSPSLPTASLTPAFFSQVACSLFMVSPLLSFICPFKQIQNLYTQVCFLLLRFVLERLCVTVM
# How it was run: as §1
# [7] = target: T4, ETV2 (Homo sapiens, UniProt O00321 1-342); details: protein: recombinant; tags: N-terminal GST; dsDNA, one strand shown
# T4 sequence: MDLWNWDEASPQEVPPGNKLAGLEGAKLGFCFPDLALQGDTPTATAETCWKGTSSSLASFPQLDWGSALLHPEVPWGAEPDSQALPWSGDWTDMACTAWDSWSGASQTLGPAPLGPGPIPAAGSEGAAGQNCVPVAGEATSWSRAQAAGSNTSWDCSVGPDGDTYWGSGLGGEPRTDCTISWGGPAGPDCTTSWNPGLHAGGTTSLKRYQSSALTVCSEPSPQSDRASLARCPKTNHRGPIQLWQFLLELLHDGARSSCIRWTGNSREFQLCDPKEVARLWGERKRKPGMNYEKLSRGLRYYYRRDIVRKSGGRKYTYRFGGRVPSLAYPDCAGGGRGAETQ
# How it was run: as §1
# [8] = target: T5, ELF3 (Homo sapiens, UniProt P78545 1-371); details: protein: recombinant; tags: N-terminal GST; dsDNA, one strand shown
# T5 sequence: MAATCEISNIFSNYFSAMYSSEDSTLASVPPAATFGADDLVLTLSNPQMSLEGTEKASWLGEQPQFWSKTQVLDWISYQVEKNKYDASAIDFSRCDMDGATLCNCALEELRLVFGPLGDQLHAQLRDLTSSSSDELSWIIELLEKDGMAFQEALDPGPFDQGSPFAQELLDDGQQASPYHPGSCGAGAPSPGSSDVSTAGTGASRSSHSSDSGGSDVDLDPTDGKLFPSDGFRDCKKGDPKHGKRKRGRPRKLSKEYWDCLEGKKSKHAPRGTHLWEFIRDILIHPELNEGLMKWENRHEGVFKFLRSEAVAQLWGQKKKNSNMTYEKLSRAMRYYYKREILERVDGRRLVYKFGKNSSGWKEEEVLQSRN
# How it was run: as §1
# [9] = target: CRX (Homo sapiens, UniProt O43186 1-299); details: protein: recombinant; tags: N-terminal GST; dsDNA, one strand shown
# Chain of CRX (O43186 whole entry): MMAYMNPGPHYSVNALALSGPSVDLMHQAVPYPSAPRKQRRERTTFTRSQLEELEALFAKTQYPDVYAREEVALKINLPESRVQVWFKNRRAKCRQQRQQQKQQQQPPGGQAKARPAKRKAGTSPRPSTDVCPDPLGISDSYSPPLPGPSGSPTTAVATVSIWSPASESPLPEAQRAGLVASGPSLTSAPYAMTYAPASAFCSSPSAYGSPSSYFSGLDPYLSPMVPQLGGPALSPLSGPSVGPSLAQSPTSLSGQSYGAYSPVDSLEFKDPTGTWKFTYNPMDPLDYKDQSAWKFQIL
# How it was run: as §1
# [10] = target: ETV1 (Homo sapiens, UniProt P50549 1-477); details: protein: recombinant; tags: N-terminal GST; dsDNA, one strand shown
# Chain of ETV1 (P50549 whole entry): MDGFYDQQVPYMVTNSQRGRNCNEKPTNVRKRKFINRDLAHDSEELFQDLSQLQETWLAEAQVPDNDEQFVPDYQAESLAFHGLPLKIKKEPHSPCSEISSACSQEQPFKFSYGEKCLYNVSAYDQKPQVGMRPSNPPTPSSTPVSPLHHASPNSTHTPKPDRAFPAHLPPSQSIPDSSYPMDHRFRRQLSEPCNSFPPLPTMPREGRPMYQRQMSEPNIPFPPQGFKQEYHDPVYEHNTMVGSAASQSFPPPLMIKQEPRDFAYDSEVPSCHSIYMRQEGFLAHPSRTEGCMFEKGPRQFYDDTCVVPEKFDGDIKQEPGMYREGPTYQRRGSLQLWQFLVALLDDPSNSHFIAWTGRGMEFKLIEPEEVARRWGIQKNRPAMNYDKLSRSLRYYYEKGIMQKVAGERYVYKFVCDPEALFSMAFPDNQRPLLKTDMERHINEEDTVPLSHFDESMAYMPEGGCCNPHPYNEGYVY
# How it was run: as §1
# [11] = target: T6, ERF (Homo sapiens, UniProt P50548 1-548); details: protein: recombinant; tags: N-terminal GST; dsDNA, one strand shown
# T6 sequence: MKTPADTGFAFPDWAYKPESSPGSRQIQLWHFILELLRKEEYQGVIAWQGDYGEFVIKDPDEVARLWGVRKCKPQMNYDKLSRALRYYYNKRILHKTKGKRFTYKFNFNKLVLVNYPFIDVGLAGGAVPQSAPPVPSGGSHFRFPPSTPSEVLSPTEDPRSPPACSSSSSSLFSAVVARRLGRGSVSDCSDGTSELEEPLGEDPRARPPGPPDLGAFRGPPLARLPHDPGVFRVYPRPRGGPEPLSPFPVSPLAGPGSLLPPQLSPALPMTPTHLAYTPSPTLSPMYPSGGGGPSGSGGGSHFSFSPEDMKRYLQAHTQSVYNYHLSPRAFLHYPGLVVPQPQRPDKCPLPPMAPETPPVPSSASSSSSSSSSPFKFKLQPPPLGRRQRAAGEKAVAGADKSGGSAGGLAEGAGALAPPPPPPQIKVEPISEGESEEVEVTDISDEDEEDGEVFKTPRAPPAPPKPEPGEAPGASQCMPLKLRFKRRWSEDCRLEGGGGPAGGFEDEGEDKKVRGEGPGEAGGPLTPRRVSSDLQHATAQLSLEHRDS
# How it was run: as §1
# [12] = target: T7, ETV3L (Homo sapiens, UniProt Q6ZN32 1-361); details: protein: recombinant; tags: N-terminal GST; dsDNA, one strand shown
# T7 sequence: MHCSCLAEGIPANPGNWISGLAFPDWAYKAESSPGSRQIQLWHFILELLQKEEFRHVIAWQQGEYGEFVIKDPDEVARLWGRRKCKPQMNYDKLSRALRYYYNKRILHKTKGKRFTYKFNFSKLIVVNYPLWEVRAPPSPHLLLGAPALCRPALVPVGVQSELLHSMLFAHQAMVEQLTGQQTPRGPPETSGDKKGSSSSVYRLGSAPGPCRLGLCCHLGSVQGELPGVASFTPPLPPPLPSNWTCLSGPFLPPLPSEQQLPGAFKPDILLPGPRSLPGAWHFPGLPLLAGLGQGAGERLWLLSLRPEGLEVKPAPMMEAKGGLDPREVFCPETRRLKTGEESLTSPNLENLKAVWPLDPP
# How it was run: as §1
# [13] = target: T8, ETS2 (Homo sapiens, UniProt P15036 1-469); details: protein: recombinant; tags: N-terminal GST; dsDNA, one strand shown
# T8 sequence: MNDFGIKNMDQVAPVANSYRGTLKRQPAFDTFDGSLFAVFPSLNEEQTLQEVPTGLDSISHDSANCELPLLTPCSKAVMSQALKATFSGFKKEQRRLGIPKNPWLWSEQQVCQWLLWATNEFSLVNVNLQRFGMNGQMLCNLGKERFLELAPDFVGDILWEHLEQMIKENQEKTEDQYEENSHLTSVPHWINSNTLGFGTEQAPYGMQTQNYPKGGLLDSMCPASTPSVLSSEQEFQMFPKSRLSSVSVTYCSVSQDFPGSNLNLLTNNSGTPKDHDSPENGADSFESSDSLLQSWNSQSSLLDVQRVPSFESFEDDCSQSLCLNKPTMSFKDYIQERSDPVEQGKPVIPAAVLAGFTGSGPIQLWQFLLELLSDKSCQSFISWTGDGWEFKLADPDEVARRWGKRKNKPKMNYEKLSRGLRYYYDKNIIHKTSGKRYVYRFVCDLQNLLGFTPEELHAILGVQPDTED
# How it was run: as §1
# [14] = target: T9, SPDEF (Homo sapiens, UniProt O95238 1-335); details: protein: recombinant; tags: N-terminal GST; dsDNA, one strand shown
# T9 sequence: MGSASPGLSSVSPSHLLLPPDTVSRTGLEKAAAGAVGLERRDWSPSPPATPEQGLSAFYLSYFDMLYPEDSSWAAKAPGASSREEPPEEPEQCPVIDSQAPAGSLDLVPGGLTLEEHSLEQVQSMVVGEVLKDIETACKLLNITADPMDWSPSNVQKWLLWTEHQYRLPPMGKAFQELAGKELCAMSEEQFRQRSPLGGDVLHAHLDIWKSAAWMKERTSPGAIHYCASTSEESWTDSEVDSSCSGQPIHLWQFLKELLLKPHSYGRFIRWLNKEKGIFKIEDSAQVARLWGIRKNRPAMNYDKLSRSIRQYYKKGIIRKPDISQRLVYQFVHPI
# How it was run: as §1
# [15] = target: T10, ETV7 (Homo sapiens, UniProt Q9Y603 1-341); details: protein: recombinant; tags: N-terminal GST; dsDNA, one strand shown
# T10 sequence: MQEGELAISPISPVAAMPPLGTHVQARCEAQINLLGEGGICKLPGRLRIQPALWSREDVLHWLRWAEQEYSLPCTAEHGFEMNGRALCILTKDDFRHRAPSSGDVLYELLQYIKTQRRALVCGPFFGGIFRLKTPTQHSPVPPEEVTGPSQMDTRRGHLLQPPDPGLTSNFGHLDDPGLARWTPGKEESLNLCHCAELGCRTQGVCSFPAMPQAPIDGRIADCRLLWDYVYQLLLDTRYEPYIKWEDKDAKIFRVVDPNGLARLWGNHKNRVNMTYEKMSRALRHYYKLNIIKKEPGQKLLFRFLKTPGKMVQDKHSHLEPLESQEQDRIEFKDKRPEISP
# How it was run: as §1
# [16] = target: T11, ELF5 (Homo sapiens, UniProt Q9UKW6-2 1-255); details: protein: recombinant; tags: N-terminal GST; dsDNA, one strand shown
# T11 sequence: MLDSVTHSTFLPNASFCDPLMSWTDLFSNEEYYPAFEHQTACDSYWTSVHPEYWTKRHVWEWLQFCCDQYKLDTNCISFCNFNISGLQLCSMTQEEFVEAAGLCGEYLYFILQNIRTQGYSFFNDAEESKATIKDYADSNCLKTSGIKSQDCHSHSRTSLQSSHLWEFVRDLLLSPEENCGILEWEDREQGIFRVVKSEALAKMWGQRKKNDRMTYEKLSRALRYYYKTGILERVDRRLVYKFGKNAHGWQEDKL
# How it was run: as §1
# [17] = target: T12, ETV3 (Homo sapiens, UniProt P41162-2 1-143); details: protein: recombinant; tags: N-terminal GST; dsDNA, one strand shown
# T12 sequence: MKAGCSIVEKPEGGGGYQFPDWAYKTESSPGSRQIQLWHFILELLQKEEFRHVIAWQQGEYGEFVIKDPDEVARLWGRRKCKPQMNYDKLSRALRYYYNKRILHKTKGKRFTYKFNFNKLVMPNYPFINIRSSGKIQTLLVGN
# How it was run: as §1
# [18] = target: ETV6 (Homo sapiens, UniProt P41212 1-452); details: protein: recombinant; tags: N-terminal GST; dsDNA, one strand shown
# Chain of ETV6 (P41212 whole entry): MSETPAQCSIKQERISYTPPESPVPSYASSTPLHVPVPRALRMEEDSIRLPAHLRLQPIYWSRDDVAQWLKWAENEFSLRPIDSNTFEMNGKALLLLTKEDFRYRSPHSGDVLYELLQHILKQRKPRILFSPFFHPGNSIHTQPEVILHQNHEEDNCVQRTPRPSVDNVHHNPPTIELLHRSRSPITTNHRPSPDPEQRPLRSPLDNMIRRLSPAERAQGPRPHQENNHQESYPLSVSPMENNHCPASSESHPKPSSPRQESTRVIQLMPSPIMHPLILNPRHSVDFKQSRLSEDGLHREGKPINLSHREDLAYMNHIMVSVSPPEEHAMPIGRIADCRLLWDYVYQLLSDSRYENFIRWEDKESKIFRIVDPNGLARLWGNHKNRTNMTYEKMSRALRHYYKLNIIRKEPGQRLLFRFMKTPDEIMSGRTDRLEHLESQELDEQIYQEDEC
# How it was run: as §1
sequence,measurement,setting,value
CCGCAC,binding signal,[1],"1.42 fold enrichment (6-mer frequency, TF over GST control)"
same,binding signal,[2],"1.4 fold enrichment (6-mer frequency, TF over GST control)"
same,binding signal,[3],"1.13 fold enrichment (6-mer frequency, TF over GST control)"
same,binding signal,[4],"1.27 fold enrichment (6-mer frequency, TF over GST control)"
same,binding signal,[5],"1.5 fold enrichment (6-mer frequency, TF over GST control)"
same,binding signal,[6],"1.3 fold enrichment (6-mer frequency, TF over GST control)"
same,binding signal,[7],"1.39 fold enrichment (6-mer frequency, TF over GST control)"
same,binding signal,[8],"1.39 fold enrichment (6-mer frequency, TF over GST control)"
same,binding signal,[9],"1.02 fold enrichment (6-mer frequency, TF over GST control)"
same,binding signal,[10],"1.47 fold enrichment (6-mer frequency, TF over GST control)"
same,binding signal,[11],"1.46 fold enrichment (6-mer frequency, TF over GST control)"
same,binding signal,[12],"1.55 fold enrichment (6-mer frequency, TF over GST control)"
same,binding signal,[13],"1.47 fold enrichment (6-mer frequency, TF over GST control)"
same,binding signal,[14],"1.46 fold enrichment (6-mer frequency, TF over GST control)"
same,binding signal,[15],"1.4 fold enrichment (6-mer frequency, TF over GST control)"
same,binding signal,[16],"1.59 fold enrichment (6-mer frequency, TF over GST control)"
same,binding signal,[17],"1.61 fold enrichment (6-mer frequency, TF over GST control)"
same,binding signal,[18],"1.56 fold enrichment (6-mer frequency, TF over GST control)"
